Results on 40 compounds are retold here after PubChem BioAssay (Tox21).

Records with an inconclusive call do not appear. A call without a number means that no potency is given here. Values without a mark were called inactive. Activity calls are given as the source filed them. Calls come from the whole dose curve; as a rule, active = well fitted inhibition curve with a large enough effect in the repeat runs; inconclusive = weak or mixed curves; inactive = flat fitted curve, though single readings scatter.
Potency is the fitted concentration of half-maximal effect.

The experiment in a line: qHTS assay to identify small molecule HDAC inhibitors (AID 1259364). For activity change, negative = inhibition: top concentration of the series differs between compounds. Note: nearly all actives have a fitted effect of over 45% in size. To be noted: HCT-116 HDAC-Glo I/II luminescence, 2 h; series mostly up to 92.4 µM. The text has this:
U.S. Tox21 Program National Center for Advancing Translational Sciences [NCATS] NIH Chemical Genomics Center [NCGC] U.S. Environmental Protection Agency [EPA] National Institutes of Environmental Health Sciences [NIEHS] National Toxicology Program [NTP] U.S. Food and Drug Administration [FDA] Tox21 Assay Overview: Histone deacetylases (HDACs) are a group of epigenetic enzymes that regulate gene expression by histone deacetylation. HDACs are capable of introducing epigenetic modifications and such aberrations contribute to the onset and progression of several human diseases, thus making HDACs a popular therapeutic target. For identifying endogenous class I/II HDAC inhibitors a homogenous, luminogenic HDAC I/II cell based assay was used to measure the relative activity of class I and II HDACs from cells. Wild type HCT-116 cells were used to screen Tox21 libraries for identifying class I/II HDAC inhibitors.
Tox21 Assay Protocol Summary: HCT-116 cells were dispensed at 1,500 per well in 5uL of culture medium into white solid bottom 1536-well plates (Greiner Bio-One, Monroe, NC) using a Multidrop Combi (Thermo Scientific, Waltham, MA) dispenser. The assay plates were incubated at 37 C and 5% CO2 for an overnight, and then 23nL of compounds dissolved in DMSO and positive control were transferred using a Pintool station (Wako, San Diego, CA). The assay plates were incubated at 37C and 5% CO2 for 2hr. After compound treatment, 4uL of HDAC-Glo reagent (Promega Corporation, Madison, WI) was added to each well of the assay plates using Flying Reagent Dispenser (FRD, Aurora Discovery, San Diego, CA) and incubated the assay plates at room temperature for 30min. The luminescence signal was quantified using a ViewLux plate reader (Perkin Elmer, Shelton, CT).
With `N#CC1(c2ccc(F)cc2)CCC(=O)CC1`, the Potency result is “inactive”.

As to `COc1cccc2c1C(=O)c1c(O)c3c(c(O)c1C2=O)C[C@@](O)(C(=O)CO)C[C@@H]3O[C@H]1C[C@H](N)[C@H](O[C@@H]2CCCCO2)[C@H](C)O1`, the Potency was 11.9 µM (active).

For `CCCCCCCC[P+](CCCCCCCC)(CCCCCCCC)CCCCCCCC`, the Potency entry was “inactive”.

On to `C=CC(=O)OCC(CO)(COCC(COC(=O)C=C)(COC(=O)C=C)COC(=O)C=C)COC(=O)C=C`, for which the Potency entry was “inactive”.

Take `O=c1c(-c2ccccc2)c1-c1ccccc1`: the Potency result is “inactive”.

`O=c1cccccc1O`: the Potency entry was “inactive”.

With `CCN(CCC#N)c1ccc(N=Nc2c(Cl)cc([N+](=O)[O-])cc2Cl)cc1`, the Potency result is “inactive”.

Consider `CCC1OCC(COc2ccc(Oc3ccccc3)cc2)O1` (stereo not given), for which the Potency was 17.2 µM (active).

On to `Clc1ccc2n[nH]nc2c1`, for which the Potency entry was “inactive”.

For `COc1c(C)c2c(c(O)c1C/C=C(\C)CCC(=O)O)C(=O)OC2`, the Potency entry was “inactive”.

On to `Cc1ccc(O)c(C(C)(C)C)c1`, for which the Potency entry is “inactive”.

Consider `Cc1[nH]nc2c1N=C(c1ccccc1Cl)c1cc([N+](=O)[O-])ccc1N2`, for which the Potency entry is “inactive”.

Consider `C[n+]1cc2c3c(ccc2c2ccc4cc5c(cc4c21)OCO5)OCO3`, for which the activity change, negative = inhibition is -20.3% [at 19 µM].

Regarding `c1ccc(CSCc2ccccc2)cc1`, the Potency was 24.3 µM (active).

`CC(=O)S[C@@H]1CC2=CC(=O)CC[C@]2(C)[C@H]2CC[C@@]3(C)[C@@H](CC[C@@]34CCC(=O)O4)[C@H]12`: the Potency entry is “inactive”.

`On1ccccc1=S`: the Potency is 12.1 µM (active).

Turning to `COc1ccc(C(=O)/C(Br)=C\C(=O)O)cc1`, the Potency entry was “inactive”.

In the case of `CN1CCN(CCC(=O)N2c3ccccc3Sc3ccc(C(F)(F)F)cc32)CC1`, the Potency entry was “inactive”.

Regarding `CCC(CN)=C(c1ccccc1)c1ccccc1`, the Potency result was “inactive”.

Take `CNC(=O)c1ccccc1`: the Potency entry was “inactive”.

`CCc1cc(Cc2cc(CC)c(N)c(CC)c2)cc(CC)c1N`: the Potency entry is “inactive”.

With `O=C(N/N=C/c1ccccc1O)c1ccncc1`, the Potency was 23.7 µM (active).

Consider `CC1=C(C(=O)OC(C)C)C(c2cccc([N+](=O)[O-])c2)C(C(=O)OC2CN(C(c3ccccc3)c3ccccc3)C2)=C(N)N1` (stereo not given), for which the Potency entry was “inactive”.

Take `C[C@@H]1C[C@H]2[C@@H]3CCC4=CC(=O)C=C[C@]4(C)[C@@]3(Cl)[C@@H](O)C[C@]2(C)[C@@]1(OC(=O)c1ccco1)C(=O)CCl`: the Potency result is “inactive”.

As to `COC(=O)c1cc(Cl)ccc1OC`, the Potency result was “inactive”.

Turning to `CCCCCCCCCCCCCCCCCC[N+](C)(C)Cc1ccccc1`, the Potency result is “inactive”.

For the compound `CC(C)c1ccc2c(c1)CC[C@H]1[C@](C)(CN)CCC[C@]21C`, the Potency entry is “inactive”.

On to `CC(C)(C)CC(C)(C)c1ccc(O)c(Cc2ccc(Cl)cc2Cl)c1`, for which the Potency entry is “inactive”.

Consider `Oc1ccc2c(c1)-c1ccccc1C2`, for which the Potency result was “inactive”.

In the case of `CCc1cc(SCc2sc(-c3ccc(C(F)(F)F)cc3)nc2CN2CCN(c3ccc(OC)cc3)CC2)ccc1OCC(=O)O`, the Potency result is “inactive”.

Regarding `CCN1/C(=C/C=C/c2sc3ccccc3[n+]2CC)Sc2ccccc21`, the activity change, negative = inhibition is -19.9% [at 19 µM].

Regarding `C=CC(=O)OCCn1c(=O)n(CCOC(=O)C=C)c(=O)n(CCOC(=O)C=C)c1=O`, the Potency entry is “inactive”.

Consider `C/C(=C(/OCCOc1ccc(Cl)cc1)c1ccc(Cl)cc1Cl)n1ccnc1`, for which the Potency result was “inactive”.

With `Cc1ccc(-n2nc(C(C)(C)C)cc2NC(=O)Nc2ccc(OCCN3CCOCC3)c3ccccc23)cc1`, the Potency result is “inactive”.

Consider `CCCCCCCCNC(C)C(O)c1ccc(SC(C)C)cc1` (stereo not given), for which the Potency entry was “inactive”.

In the case of `NC(=O)C1(N2CCCCC2)CCN(CCCN2c3ccccc3CCc3ccc(Cl)cc32)CC1`, the Potency entry is “inactive”.

As to `CC[C@H]1O[C@]2(CC[C@@H]1C)C[C@@H]1C[C@@H](C/C=C(\C)C[C@@H](C)/C=C/C=C3\CO[C@@H]4[C@H](O)C(C)=C[C@@H](C(=O)O1)[C@]34O)O2`, the Potency entry is “inactive”.

In the case of `NNc1nc(-c2ccc(N)cc2)cs1`, the Potency result was “inactive”.

Take `N=C1N=C(N)c2ccccc21`: the Potency result was “inactive”.

Turning to `Cc1nc(-c2ccc3c(c2)CCN(CCC2CCC(NC(=O)/C=C/c4ccc(F)cc4)CC2)CC3)no1` (stereo not given), the Potency result is “inactive”.
